# Test results as given in paper PMC7862700, “An all-to-all approach to the identification of sequence-specific readers for epigenetic DNA modifications on cytosine”.
# Experiments:
# Assay in all cases: DAPPL (digital affinity profiling via proximity ligation, sequencing); 10 mM Tris-HCl pH 7.5, 50 mM NaCl, 1 mM DTT, 4% glycerol, room temperature, 30 min; GST-TFs on glutathione beads, 16-mer random dsDNA library, 0.1% formaldehyde crosslink after washing; high values mean tight binding
# FEV = target: T1, FEV (Homo sapiens, UniProt Q99581 1-238); conditions: protein: recombinant; tags: N-terminal GST; dsDNA, one strand shown
# T1 sequence: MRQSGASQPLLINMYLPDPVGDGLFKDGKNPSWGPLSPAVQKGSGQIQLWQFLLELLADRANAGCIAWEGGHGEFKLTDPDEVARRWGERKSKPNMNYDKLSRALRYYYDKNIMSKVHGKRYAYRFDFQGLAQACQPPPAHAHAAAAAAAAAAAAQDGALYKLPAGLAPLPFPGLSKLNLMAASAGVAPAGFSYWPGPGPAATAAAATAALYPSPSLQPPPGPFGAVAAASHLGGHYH
# In short: (§1)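 Yeast served to express human transcription factors as GST fusions, which were then captured on glutathione beads and labelled with DNA barcodes. Pooled with a tag-only sample, they were incubated with 200 nmole of a 16-mer random double-stranded DNA library for 30 min at room temperature in Tris/NaCl/DTT/glycerol buffer, washed, crosslinked with 0.1% formaldehyde, ligated by proximity, amplified by PCR and sequenced. Dividing each hexamer's read frequency for a factor by its frequency for the tag-only sample gives the binding signal.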
# ETV5 = ETV5 (Homo sapiens, UniProt P41161 1-510); conditions: protein: recombinant; tags: N-terminal GST; dsDNA, one strand shown
# Sequence of ETV5 (P41161 whole entry): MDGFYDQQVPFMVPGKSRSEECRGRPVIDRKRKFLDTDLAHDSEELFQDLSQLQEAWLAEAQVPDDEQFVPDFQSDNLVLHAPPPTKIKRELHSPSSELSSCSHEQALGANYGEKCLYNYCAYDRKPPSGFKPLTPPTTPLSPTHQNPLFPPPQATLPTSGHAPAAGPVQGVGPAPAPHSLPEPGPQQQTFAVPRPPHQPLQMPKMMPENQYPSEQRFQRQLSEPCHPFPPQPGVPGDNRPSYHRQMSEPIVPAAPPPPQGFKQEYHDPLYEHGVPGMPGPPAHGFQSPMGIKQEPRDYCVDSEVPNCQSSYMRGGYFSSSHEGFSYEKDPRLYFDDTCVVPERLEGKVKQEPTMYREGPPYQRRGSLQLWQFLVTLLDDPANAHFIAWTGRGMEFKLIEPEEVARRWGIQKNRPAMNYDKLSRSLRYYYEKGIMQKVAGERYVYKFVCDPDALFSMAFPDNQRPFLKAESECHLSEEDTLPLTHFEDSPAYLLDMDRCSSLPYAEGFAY
# In short: as §1
# HSF1 = HSF1 (Homo sapiens, UniProt Q00613 1-529); conditions: protein: recombinant; tags: N-terminal GST; chain copies: 3; dsDNA, one strand shown
# Sequence of HSF1 (Q00613 whole entry): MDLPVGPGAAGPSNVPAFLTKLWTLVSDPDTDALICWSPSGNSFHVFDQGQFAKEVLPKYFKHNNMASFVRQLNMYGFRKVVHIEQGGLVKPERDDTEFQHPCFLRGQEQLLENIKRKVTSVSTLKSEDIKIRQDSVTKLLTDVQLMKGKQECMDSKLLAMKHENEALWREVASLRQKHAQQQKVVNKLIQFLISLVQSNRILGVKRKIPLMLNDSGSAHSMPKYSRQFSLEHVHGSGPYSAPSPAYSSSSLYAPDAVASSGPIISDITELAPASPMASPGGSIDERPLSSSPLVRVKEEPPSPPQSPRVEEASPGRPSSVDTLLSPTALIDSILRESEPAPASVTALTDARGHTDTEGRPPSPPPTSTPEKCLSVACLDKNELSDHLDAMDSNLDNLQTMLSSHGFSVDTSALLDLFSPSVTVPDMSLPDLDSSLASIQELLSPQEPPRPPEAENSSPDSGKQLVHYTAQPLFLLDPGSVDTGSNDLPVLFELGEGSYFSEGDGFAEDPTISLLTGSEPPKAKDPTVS
# In short: as §1
# SPIC = target: T2, SPIC (Homo sapiens, UniProt Q8N5J4 1-248); conditions: protein: recombinant; tags: N-terminal GST; dsDNA, one strand shown
# T2 sequence: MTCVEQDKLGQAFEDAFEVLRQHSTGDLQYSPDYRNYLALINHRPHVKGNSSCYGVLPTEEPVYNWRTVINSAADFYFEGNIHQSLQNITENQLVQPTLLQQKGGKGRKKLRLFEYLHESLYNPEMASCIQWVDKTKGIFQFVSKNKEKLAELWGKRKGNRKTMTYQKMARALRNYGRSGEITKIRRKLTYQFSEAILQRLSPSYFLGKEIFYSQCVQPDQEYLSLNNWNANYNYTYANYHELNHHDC
# In short: as §1
# ELF4 = ELF4 (Homo sapiens, UniProt Q99607 1-663); conditions: protein: recombinant; tags: N-terminal GST; dsDNA, one strand shown
# Sequence of ELF4 (Q99607 whole entry): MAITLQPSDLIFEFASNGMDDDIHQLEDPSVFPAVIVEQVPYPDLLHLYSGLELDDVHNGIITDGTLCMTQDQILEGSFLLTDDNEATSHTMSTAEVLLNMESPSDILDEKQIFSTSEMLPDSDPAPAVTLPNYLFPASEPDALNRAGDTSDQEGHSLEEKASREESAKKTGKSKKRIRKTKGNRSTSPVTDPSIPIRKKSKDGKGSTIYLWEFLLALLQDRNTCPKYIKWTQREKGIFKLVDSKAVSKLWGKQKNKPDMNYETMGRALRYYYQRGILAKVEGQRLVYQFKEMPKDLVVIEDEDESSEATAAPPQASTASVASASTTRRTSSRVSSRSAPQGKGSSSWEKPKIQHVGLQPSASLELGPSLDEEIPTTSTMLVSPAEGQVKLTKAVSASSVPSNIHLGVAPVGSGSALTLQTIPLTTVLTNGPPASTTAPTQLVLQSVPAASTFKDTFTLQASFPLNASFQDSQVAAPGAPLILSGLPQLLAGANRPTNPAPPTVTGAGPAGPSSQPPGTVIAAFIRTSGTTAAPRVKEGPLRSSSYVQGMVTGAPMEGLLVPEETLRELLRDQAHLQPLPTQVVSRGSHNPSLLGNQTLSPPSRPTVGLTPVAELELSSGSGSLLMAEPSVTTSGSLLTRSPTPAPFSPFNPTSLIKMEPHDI
# In short: as §1
# ELK4 = target: T3, ELK4 (Homo sapiens, UniProt P28324-2 1-405); conditions: protein: recombinant; tags: N-terminal GST; dsDNA, one strand shown
# T3 sequence: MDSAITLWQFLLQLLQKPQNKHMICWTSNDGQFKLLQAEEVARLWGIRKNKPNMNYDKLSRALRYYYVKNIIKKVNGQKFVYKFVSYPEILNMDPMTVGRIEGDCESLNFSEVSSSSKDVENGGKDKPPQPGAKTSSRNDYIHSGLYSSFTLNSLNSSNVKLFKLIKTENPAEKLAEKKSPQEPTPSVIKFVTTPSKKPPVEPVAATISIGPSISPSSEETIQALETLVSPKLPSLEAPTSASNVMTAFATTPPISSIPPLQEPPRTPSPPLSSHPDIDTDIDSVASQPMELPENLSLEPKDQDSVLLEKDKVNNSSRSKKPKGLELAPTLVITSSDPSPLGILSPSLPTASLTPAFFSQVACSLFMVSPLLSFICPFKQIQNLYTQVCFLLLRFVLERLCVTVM
# In short: as §1
# ETV2 = target: T4, ETV2 (Homo sapiens, UniProt O00321 1-342); conditions: protein: recombinant; tags: N-terminal GST; dsDNA, one strand shown
# T4 sequence: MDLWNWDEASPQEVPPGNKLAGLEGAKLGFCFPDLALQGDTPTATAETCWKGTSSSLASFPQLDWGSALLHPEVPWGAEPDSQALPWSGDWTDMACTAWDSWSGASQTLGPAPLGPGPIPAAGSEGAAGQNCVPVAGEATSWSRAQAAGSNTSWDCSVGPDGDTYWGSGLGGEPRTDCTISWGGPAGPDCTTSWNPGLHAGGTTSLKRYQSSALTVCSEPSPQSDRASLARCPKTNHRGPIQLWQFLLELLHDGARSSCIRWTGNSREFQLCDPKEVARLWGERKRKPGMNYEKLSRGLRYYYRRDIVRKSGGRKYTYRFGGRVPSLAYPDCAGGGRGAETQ
# In short: as §1
# ELF3 = target: T5, ELF3 (Homo sapiens, UniProt P78545 1-371); conditions: protein: recombinant; tags: N-terminal GST; dsDNA, one strand shown
# T5 sequence: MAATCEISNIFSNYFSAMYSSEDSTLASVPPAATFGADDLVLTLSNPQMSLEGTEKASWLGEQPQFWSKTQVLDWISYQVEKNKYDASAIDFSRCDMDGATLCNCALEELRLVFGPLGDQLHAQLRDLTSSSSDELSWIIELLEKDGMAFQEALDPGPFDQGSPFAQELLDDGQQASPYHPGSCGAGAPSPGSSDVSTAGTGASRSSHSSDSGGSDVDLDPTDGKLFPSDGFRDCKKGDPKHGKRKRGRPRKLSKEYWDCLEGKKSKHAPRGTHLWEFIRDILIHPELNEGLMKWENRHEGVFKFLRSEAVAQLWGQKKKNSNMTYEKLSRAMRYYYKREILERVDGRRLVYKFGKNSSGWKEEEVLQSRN
# In short: as §1
# CRX = CRX (Homo sapiens, UniProt O43186 1-299); conditions: protein: recombinant; tags: N-terminal GST; dsDNA, one strand shown
# Sequence of CRX (O43186 whole entry): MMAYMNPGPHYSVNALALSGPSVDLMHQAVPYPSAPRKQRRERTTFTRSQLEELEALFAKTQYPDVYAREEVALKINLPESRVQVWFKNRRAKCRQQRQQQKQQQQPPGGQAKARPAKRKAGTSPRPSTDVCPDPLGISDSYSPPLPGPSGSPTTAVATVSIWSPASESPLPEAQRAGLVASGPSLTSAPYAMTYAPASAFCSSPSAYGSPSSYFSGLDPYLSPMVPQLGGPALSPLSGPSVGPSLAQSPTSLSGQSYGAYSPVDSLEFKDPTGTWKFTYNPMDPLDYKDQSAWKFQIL
# In short: as §1
# ETV1 = ETV1 (Homo sapiens, UniProt P50549 1-477); conditions: protein: recombinant; tags: N-terminal GST; dsDNA, one strand shown
# Sequence of ETV1 (P50549 whole entry): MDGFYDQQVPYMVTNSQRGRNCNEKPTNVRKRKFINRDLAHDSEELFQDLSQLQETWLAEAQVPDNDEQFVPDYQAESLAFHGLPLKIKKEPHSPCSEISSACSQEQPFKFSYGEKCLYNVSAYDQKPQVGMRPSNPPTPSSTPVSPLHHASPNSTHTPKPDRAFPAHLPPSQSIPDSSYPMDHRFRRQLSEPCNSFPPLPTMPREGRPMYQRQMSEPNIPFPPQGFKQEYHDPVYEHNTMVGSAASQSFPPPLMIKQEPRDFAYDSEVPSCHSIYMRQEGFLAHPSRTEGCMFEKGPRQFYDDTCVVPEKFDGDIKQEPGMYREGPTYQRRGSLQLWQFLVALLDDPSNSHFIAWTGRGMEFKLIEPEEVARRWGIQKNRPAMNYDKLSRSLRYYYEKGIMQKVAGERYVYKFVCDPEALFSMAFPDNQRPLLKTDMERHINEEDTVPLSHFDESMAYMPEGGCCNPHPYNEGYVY
# In short: as §1
# ERF = target: T6, ERF (Homo sapiens, UniProt P50548 1-548); conditions: protein: recombinant; tags: N-terminal GST; dsDNA, one strand shown
# T6 sequence: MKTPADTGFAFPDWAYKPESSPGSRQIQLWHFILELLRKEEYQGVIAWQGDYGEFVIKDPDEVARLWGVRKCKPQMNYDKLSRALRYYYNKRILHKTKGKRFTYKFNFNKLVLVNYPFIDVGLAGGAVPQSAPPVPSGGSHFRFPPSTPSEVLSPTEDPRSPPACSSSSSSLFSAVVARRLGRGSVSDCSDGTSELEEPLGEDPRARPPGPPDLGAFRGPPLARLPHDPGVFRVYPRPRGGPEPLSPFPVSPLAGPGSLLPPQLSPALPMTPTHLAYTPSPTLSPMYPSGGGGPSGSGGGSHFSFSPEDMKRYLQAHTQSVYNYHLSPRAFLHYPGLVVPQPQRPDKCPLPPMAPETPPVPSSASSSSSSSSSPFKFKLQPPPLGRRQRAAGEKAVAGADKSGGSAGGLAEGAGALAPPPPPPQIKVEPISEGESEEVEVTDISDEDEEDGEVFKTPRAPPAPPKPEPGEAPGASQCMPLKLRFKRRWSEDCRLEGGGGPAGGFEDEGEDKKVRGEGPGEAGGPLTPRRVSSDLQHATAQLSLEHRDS
# In short: as §1
# ETV3L = target: T7, ETV3L (Homo sapiens, UniProt Q6ZN32 1-361); conditions: protein: recombinant; tags: N-terminal GST; dsDNA, one strand shown
# T7 sequence: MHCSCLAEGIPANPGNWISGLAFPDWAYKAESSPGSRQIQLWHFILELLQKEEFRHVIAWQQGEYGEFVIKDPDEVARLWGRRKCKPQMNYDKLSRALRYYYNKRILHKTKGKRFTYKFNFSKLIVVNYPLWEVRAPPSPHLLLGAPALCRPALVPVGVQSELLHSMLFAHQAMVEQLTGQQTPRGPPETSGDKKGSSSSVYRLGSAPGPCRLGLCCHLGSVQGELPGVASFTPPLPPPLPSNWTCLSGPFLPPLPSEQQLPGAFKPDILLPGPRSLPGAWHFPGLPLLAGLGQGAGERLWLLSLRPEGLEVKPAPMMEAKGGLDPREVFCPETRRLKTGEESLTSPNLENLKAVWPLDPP
# In short: as §1
# ETS2 = target: T8, ETS2 (Homo sapiens, UniProt P15036 1-469); conditions: protein: recombinant; tags: N-terminal GST; dsDNA, one strand shown
# T8 sequence: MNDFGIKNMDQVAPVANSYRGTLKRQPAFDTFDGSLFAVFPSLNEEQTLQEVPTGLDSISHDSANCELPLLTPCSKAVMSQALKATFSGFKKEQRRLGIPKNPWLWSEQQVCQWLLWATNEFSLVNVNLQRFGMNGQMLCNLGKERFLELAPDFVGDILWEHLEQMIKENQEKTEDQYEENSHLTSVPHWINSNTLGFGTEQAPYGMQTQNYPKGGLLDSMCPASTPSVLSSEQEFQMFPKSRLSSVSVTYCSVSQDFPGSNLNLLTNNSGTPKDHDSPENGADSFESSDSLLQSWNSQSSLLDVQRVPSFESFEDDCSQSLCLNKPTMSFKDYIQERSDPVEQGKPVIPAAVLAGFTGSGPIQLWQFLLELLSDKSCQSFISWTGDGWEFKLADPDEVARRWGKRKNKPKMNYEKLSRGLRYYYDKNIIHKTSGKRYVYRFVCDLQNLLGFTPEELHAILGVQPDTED
# In short: as §1
# SPDEF = target: T9, SPDEF (Homo sapiens, UniProt O95238 1-335); conditions: protein: recombinant; tags: N-terminal GST; dsDNA, one strand shown
# T9 sequence: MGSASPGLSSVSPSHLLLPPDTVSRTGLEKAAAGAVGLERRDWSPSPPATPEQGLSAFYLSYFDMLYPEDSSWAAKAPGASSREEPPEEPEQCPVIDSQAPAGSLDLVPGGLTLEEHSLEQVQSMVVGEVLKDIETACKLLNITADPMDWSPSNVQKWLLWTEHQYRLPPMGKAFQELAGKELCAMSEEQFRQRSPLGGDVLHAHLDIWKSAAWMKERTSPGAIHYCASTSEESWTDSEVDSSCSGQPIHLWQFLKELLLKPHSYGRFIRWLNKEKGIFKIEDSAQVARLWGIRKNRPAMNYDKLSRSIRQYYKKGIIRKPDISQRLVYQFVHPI
# In short: as §1
# ETV7 = target: T10, ETV7 (Homo sapiens, UniProt Q9Y603 1-341); conditions: protein: recombinant; tags: N-terminal GST; dsDNA, one strand shown
# T10 sequence: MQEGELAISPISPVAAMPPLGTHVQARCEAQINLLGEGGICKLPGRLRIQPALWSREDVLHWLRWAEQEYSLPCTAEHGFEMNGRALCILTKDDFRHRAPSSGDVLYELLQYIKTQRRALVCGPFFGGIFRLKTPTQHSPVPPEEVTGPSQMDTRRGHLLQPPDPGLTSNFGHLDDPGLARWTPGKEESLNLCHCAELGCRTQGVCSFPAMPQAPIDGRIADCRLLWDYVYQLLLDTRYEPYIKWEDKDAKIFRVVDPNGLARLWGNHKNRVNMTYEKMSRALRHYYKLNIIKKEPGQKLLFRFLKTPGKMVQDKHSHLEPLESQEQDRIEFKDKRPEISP
# In short: as §1
# ELF5 = target: T11, ELF5 (Homo sapiens, UniProt Q9UKW6-2 1-255); conditions: protein: recombinant; tags: N-terminal GST; dsDNA, one strand shown
# T11 sequence: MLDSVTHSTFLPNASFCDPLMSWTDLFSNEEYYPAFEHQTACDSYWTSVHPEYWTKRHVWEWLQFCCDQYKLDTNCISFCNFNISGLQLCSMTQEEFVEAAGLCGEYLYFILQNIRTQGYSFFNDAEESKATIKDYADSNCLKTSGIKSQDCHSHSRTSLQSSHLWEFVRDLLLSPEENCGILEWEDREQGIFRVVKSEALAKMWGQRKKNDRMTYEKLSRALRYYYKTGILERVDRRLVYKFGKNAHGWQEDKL
# In short: as §1
# ETV3 = target: T12, ETV3 (Homo sapiens, UniProt P41162-2 1-143); conditions: protein: recombinant; tags: N-terminal GST; dsDNA, one strand shown
# T12 sequence: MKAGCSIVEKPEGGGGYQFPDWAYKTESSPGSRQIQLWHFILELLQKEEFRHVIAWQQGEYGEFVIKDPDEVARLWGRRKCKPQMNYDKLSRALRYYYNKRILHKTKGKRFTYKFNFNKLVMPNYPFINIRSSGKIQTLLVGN
# In short: as §1
# ETV6 = ETV6 (Homo sapiens, UniProt P41212 1-452); conditions: protein: recombinant; tags: N-terminal GST; dsDNA, one strand shown
# Sequence of ETV6 (P41212 whole entry): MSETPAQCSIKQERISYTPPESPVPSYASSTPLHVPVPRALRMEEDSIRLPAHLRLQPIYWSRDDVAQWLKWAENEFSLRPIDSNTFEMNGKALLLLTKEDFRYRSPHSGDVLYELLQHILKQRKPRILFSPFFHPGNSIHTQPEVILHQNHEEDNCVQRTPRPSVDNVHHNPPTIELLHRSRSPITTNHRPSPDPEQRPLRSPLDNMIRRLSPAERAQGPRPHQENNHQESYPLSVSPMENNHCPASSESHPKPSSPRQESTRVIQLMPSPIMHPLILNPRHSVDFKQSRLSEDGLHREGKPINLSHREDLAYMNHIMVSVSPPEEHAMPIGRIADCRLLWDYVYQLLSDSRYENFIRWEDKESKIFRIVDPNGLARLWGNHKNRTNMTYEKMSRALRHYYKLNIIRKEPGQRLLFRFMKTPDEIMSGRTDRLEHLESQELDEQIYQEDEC
# In short: as §1
sequence,measurement,setting,value
ACGTTA,binding signal,FEV,"1.13 fold enrichment (6-mer frequency, TF over GST control)"
same,binding signal,ETV5,"1.11 fold enrichment (6-mer frequency, TF over GST control)"
same,binding signal,HSF1,"1.04 fold enrichment (6-mer frequency, TF over GST control)"
same,binding signal,SPIC,"1.18 fold enrichment (6-mer frequency, TF over GST control)"
same,binding signal,ELF4,"1.11 fold enrichment (6-mer frequency, TF over GST control)"
same,binding signal,ELK4,"1.03 fold enrichment (6-mer frequency, TF over GST control)"
same,binding signal,ETV2,"1.28 fold enrichment (6-mer frequency, TF over GST control)"
same,binding signal,ELF3,"1.09 fold enrichment (6-mer frequency, TF over GST control)"
same,binding signal,CRX,"1.17 fold enrichment (6-mer frequency, TF over GST control)"
same,binding signal,ETV1,"1.05 fold enrichment (6-mer frequency, TF over GST control)"
same,binding signal,ERF,"1.17 fold enrichment (6-mer frequency, TF over GST control)"
same,binding signal,ETV3L,"1.12 fold enrichment (6-mer frequency, TF over GST control)"
same,binding signal,ETS2,"1.15 fold enrichment (6-mer frequency, TF over GST control)"
same,binding signal,SPDEF,"1.06 fold enrichment (6-mer frequency, TF over GST control)"
same,binding signal,ETV7,"1.09 fold enrichment (6-mer frequency, TF over GST control)"
same,binding signal,ELF5,"1.06 fold enrichment (6-mer frequency, TF over GST control)"
same,binding signal,ETV3,"1.16 fold enrichment (6-mer frequency, TF over GST control)"
same,binding signal,ETV6,"1.12 fold enrichment (6-mer frequency, TF over GST control)"
